Key:
Conditions in all cases: concentration: 1 μM, replicates: in singlicate; n = 1
DAPK1 = tested on: DAPK1
DAPK2 = tested on: DAPK2
DAPK3 = tested on: DAPK3
DCAMKL1 = tested on: T1, DCAMKL1
T1 construct: gene DCLK1

DCAMKL2 = tested on: T2, DCAMKL2
T2 construct: gene DCLK2

DCAMKL3 = tested on: T3, DCAMKL3
T3 construct: gene DCLK3

DDR1 = tested on: DDR1
DDR2 = tested on: DDR2
DLK = tested on: T4, DLK
T4 construct: gene MAP3K12

DMPK2 = tested on: T5, DMPK2
T5 construct: gene CDC42BPG

DMPK = tested on: DMPK
DRAK1 = tested on: T6, DRAK1
T6 construct: gene STK17A

DRAK2 = tested on: T7, DRAK2
T7 construct: gene STK17B

DYRK1A = tested on: DYRK1A
DYRK1B = tested on: DYRK1B
DYRK2 = tested on: DYRK2
EGFR = tested on: EGFR
EIF2AK1 = tested on: EIF2AK1
EPHA1 = tested on: EPHA1
EPHA2 = tested on: EPHA2
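Note: KINOMEscan kinase panel screen.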

Compound | %Inh (DAPK1) | %Inh (DAPK2) | %Inh (DAPK3) | %Inh (DCAMKL1) | %Inh (DCAMKL2) | %Inh (DCAMKL3) | %Inh (DDR1) | %Inh (DDR2) | %Inh (DLK) | %Inh (DMPK2) | %Inh (DMPK) | %Inh (DRAK1) | %Inh (DRAK2) | %Inh (DYRK1A) | %Inh (DYRK1B) | %Inh (DYRK2) | %Inh (EGFR) | %Inh (EIF2AK1) | %Inh (EPHA1) | %Inh (EPHA2)
CN1c2ccc(NCc3ccc(F)cc3)cc2-c2c(cnn2C)S1(=O)=O | 3% | 12% | 15% | 16% | 25% | 9% | 0% | 31% | 0% | 0% | 0% | 0% | 0% | 0% | 16% | 0% | 0% | 0% | 0% | 12%
CCn1cnc2c(N)ncnc21 [GW345098] | 14% | 5% | 18% | 7% | 7% | 25% | 18% | 0% | 0% | 9% | 0% | 6% | 9% | 0% | 28% | 12% | 15% | 0% | 6% | 14%
CC(C)(C)n1cnc2c(N)ncnc21 [SKF-97359] | 78% | 19% | 0% | 0% | 0% | 11% | 0% | 0% | 31% | 0% | 9% | 0% | 6% | 0% | 61% | 0% | 39% | 0% | 0% | 0%
NS(=O)(=O)c1cccc(-c2ccc3ncc(N4CCOCC4)nc3c2)c1 [GSK1535721] | 18% | 12% | 18% | 10% | 0% | 0% | 0% | 23% | 26% | 1% | 0% | 0% | 0% | 0% | 4% | 28% | 12% | 0% | 0% | 7%
Cc1cccc(Cn2ccn3c(=O)cc(N4CCOCC4)nc23)c1 [GSK2297542] | 9% | 5% | 0% | 21% | 14% | 28% | 0% | 6% | 49% | 16% | 3% | 1% | 0% | 24% | 17% | 12% | 22% | 11% | 16% | 15%

Source: publication PMC5540273 (PLoS ONE, 2017)
